Here are results for 35 compounds from PubChem BioAssay (NCATS).

Test [1] is described as follows: qHTS of pediatric cancer cell lines to identify multiple opportunities for drug repurposing: Primary screen for MG 63 (6-TG R) cells (AID 1347105). Further: on the % scale 0 is the no-effect control and ±100 the full control effect; nearly all actives have a fitted effect of over 50% in size. The method in brief:
(§1)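 Readout: CellTiter-Glo luminescence, 48 h treatment. Controls DMSO (neutral) and bortezomib 2.3 µM final (positive). Potency and efficacy taken from primary-screen concentration-response curves.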
For orientation: Quantitative high-throughput screening tests each substance at several concentrations.

A short description of test [2]: qHTS of pediatric cancer cell lines to identify multiple opportunities for drug repurposing: Primary screen for control Hh wild type fibroblast cells (AID 1347106).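 Further: series mostly up to about 46 µM; on the % scale 0 is the no-effect control and ±100 the full control effect; a drop in luminescence marks cytotoxicity and a rise apparent proliferation; nearly all actives have a fitted effect of over 55% in size.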 The method in brief:
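Cells (500-1,000/well) in growth media were settled 5 h at 37 degrees C, then given compounds for 48 h. Viability was read as CellTiter-Glo luminescence. Primary runs used MIPE at 11 points (0.78 nM-46 µM) and NPC at 8 points (0.59 nM-46 µM); follow-ups used 11 points.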

Test [3] can be described thus: qHTS of pediatric cancer cell lines to identify multiple opportunities for drug repurposing: Primary screen for Rh30 cells (AID 1347107). Further: series mostly up to about 46 µM; on the % scale 0 is the no-effect control and ±100 the full control effect; nearly all actives have a fitted effect of over 75% in size. A digest of the protocol:
(§2)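 Cells (500-1,000/well) rested 5 h, then received compounds for 48 h; metabolically active cells were measured by CellTiter-Glo luminescence. Final concentrations spanned up to 46 µM (MIPE, 11-point) or 0.59 nM-46 µM (NPC, 8-point) in primary screens, 11-point in follow-ups.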

A short description of test [4]: qHTS of pediatric cancer cell lines to identify multiple opportunities for drug repurposing: Primary screen for Rh41 cells (AID 1347108).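 Further: series mostly up to about 46 µM; luminescence drop marks cytotoxic hits; nearly all actives have a fitted effect of over 70% in size.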 A digest of the protocol:
as §1

Test [5] can be described thus: qHTS of pediatric cancer cell lines to identify multiple opportunities for drug repurposing: Confirmatory screen for NB1643 cells (AID 1347109). Further: potency means the concentration at half of the fitted maximal effect; nearly all actives have a fitted effect of over 45% in size. The method in brief:
as §2

Test [6] is described as follows: qHTS of pediatric cancer cell lines to identify multiple opportunities for drug repurposing: Confirmatory screen for SK-N-MC cells (AID 1347111).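 Further: potency means the concentration at half of the fitted maximal effect; cells exposed to compound for 48 h before the readout; nearly all actives have a fitted effect of over 70% in size.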 The settings on record: SK-N-MC cell viability. The method in brief:
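Seed 500-1,000 cells/well; rest 5 h at 37 degrees C. Pin-transfer compounds, 11-point titration. Incubate 48 h. Add CellTiter-Glo, 15 min RT, read luminescence.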

A short description of test [7]: qHTS of pediatric cancer cell lines to identify multiple opportunities for drug repurposing: Confirmatory screen for LAN-5 cells (AID 1347113). Further: potency means the concentration at half of the fitted maximal effect; nearly all actives have a fitted effect of over 65% in size. A digest of the protocol:
as §2

Test [8] is described as follows: qHTS of pediatric cancer cell lines to identify multiple opportunities for drug repurposing: Confirmatory screen for DAOY cells (AID 1347114). Further: on the % scale 0 is the no-effect control and ±100 the full control effect; nearly all actives have a fitted effect of over 65% in size. The method in brief:
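Viability measured as metabolically active cells via CellTiter-Glo luminescence following 48 hours of compound exposure, 11-point dilutions in confirmatory testing. 500-1,000 cells/well plated 5 hours before dosing; controls were DMSO and 2.3 µM bortezomib.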

The nature of test [9]: qHTS of pediatric cancer cell lines to identify multiple opportunities for drug repurposing: Confirmatory screen for BT-37 cells (AID 1347117). Further: potency means the concentration at half of the fitted maximal effect; nearly all actives have a fitted effect of over 55% in size. A digest of the protocol: as §2
Test [10] in a line: qHTS of pediatric cancer cell lines to identify multiple opportunities for drug repurposing: Confirmatory screen for TC32 cells (AID 1347118).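 Further: potency means the concentration at half of the fitted maximal effect; cells exposed to compound for 48 h before the read; nearly all actives have a fitted effect of over 65% in size.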 As to conditions: TC32 Ewing sarcoma cells viability qHTS. The method in brief: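 TC32 cells, 500-1,000/well in growth medium, compound-treated 48 h at 37 °C; viability from CellTiter-Glo luminescence. Primary screen: MIPE 11-point (0.78 nM–46 µM final), NPC 8-point (0.59 nM–46 µM final); confirmatory at 11-point dilutions.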

Test [11] can be described thus: qHTS of pediatric cancer cell lines to identify multiple opportunities for drug repurposing: Confirmatory screen for U-2 OS cells (AID 1347122).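 Further: plate controls were DMSO for no effect and bortezomib for full effect; nearly all actives have a fitted effect of over 65% in size.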 A digest of the protocol: as §2
The nature of test [12]: qHTS of pediatric cancer cell lines to identify multiple opportunities for drug repurposing: Confirmatory screen for Rh41 cells (AID 1347123).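 Further: potency means the concentration at half of the fitted maximal effect; 48 h compound exposure; nearly all actives have a fitted effect of over 60% in size.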 A digest of the protocol:
as §2

A short description of test [13]: qHTS of pediatric cancer cell lines to identify multiple opportunities for drug repurposing: Confirmatory screen for RD cells (AID 1347124). The method in brief:
as §2

The nature of test [14]: qHTS of pediatric cancer cell lines to identify multiple opportunities for drug repurposing: Confirmatory screen for Rh18 cells (AID 1347125). Further: potency means the concentration at half of the fitted maximal effect; nearly all actives have a fitted effect of over 55% in size. A digest of the protocol: as §2

Inconclusive results are not listed. A number with no mark means an inactive call. Active and inactive are the calls of the source. The call rests on the fitted dose curve; in most records, active means well fitted curve in the direction sought with a large enough effect; inconclusive means small, poorly fitted or top-dose-only effect, or another doubt; inactive means no such curve, though single readings can be large; an effect the other way counts as inactive or inconclusive.

`CC(C)c1cc2c(cc1S(=O)(=O)O)[C@@]1(C)CCC[C@@](C)(C(=O)O)[C@@H]1CC2`: the compound was called inactive in [1], in test [2], in test [3] and in [4].
For the compound `OCC(O)CS` (stereo not given), the call in test [1], in test [2], in test [3] and in [4] was inactive.
For `COc1ccc(C(=O)N2CCN(CC(=O)N3CCOCC3)CC2)cc1`, the result in test [1], in test [2], in [3] and in [4] was inactive.
As for `Nc1ncnc(Nc2ccccc2)n1`, the call in test [1], in test [2], in test [3] and in test [4] was inactive.
Regarding `CC1(c2ccccc2)OC(C(=O)O)=CC1=O` (stereo not given), the outcome in test [1], in [2], in [3] and in test [4] was inactive.
Turning to `O=c1[nH]cnc2nc[nH]c12`, the compound was classed as inactive in [1], in test [2], in test [3] and in test [4].
Turning to `CCCOC(=O)c1ccc(N)cc1`, the compound was called inactive in test [1], in test [2], in test [3] and in test [4].
For the compound `O=c1[nH]c(=O)c2ccccc2o1`, the compound was classed as inactive in [1], in test [2], in [3] and in [4].
Regarding `CN1C[C@@H]2C[C@H]1CN2c1cc2c(cc1F)c(=O)c(C(=O)O)cn2C1CC1`, the outcome in test [1], in test [2], in test [3] and in [4] was inactive.
Consider `C[C@@H](c1ncncc1F)C(O)(Cn1cncn1)c1ccc(F)cc1F` (stereo not given in full), for which the outcome in test [1], in test [2], in test [3] and in test [4] was inactive.
As for `CN[C@@H]1[C@H](O)[C@H](NC)[C@H]2O[C@@]3(O)C(=O)C[C@@H](C)O[C@H]3O[C@@H]2[C@H]1O`, the compound was called inactive in test [1], in test [2], in test [3] and in [4].
Regarding `CCCNC(C)(C)COC(=O)c1ccccc1`, the call in test [1], in test [2], in test [3] and in test [4] was inactive.
For the compound `CC(=O)Nc1cccc(O)c1`, the call in [1], in [2], in test [3] and in test [4] was inactive.
For `CNc1c2c(nn1C)CCCC2`, the result in test [1], in [2], in test [3] and in test [4] was inactive.
As to `O=C(O)Cc1cn(-c2ccccc2)nc1-c1ccc(Cl)cc1`, the call in [1], in test [2], in test [3] and in test [4] was inactive.
For `CC(=O)N(CC(O)CO)c1c(I)c(C(=O)NCC(O)CO)c(I)c(C(=O)NCC(O)CO)c1I` (stereo not given), the call in test [1], in test [2], in [3] and in test [4] was inactive.
With `Nc1c2c(nc3c1CCC3)CCCC2`, the call in [1], in [2], in [3] and in [4] was inactive.
In the case of `CCN(CC)CC1CCCCN1CC(=O)N1c2ccccc2C(=O)Nc2cccnc21` (stereo not given), the outcome in [1], in test [2], in test [3] and in test [4] was inactive.
As for `CCCCCCCCCCOc1cc2c(=O)c(C(=O)OCC)c[nH]c2cc1OCC`, the activity change, negative = cytotoxic in test [1] was -13.3% [at 4.84 µM]; in test [2] it was 1.24% [at 4.84 µM]; in test [3], 19.2% [at 4.84 µM]; in [4], 18.9% [at 4.84 µM].
On to `Cc1cc(C)c(NC(=O)CN(CC(=O)O)CC(=O)O)c(C)c1Br`, for which the compound was classed as inactive in [1], in [2], in test [3] and in test [4].
In the case of `CC(C)=CCC[C@@](C)(O)[C@H]1CC=C(C)CC1`, the call in test [1], in [2], in test [3] and in [4] was inactive.
Regarding `CC(C)CCCC(C)CCCC(C)CCCCC(C)CCCC(C)CCCC(C)C` (stereo not given), the outcome in [1], in test [2], in test [3] and in test [4] was inactive.
Regarding `NC(N)=NCCN1CCCCCCC1`, the activity change, negative = cytotoxic was 7.08% [at 0.597 µM] in test [1], 3.36% [at 0.597 µM] in test [2], 25.1% [at 0.597 µM] in [3] and 22.2% [at 0.597 µM] in [4].
`CC(=O)Nc1ccccc1`: the compound was classed as inactive in [1], in test [2], in test [3] and in test [4].
On to `CCCCCCCCCCCCCCCCN`, for which the call in test [1], in test [2], in [3] and in test [4] was inactive.
In the case of `CCN(CC)CCOC(=O)C(c1ccccc1)c1ccccc1`, the call in test [1], in test [2], in [3] and in test [4] was inactive.
For the compound `CC(=O)N[C@@H](Cc1ccc(O)cc1)C(=O)O`, the compound was called inactive in test [1], in test [2], in test [3] and in test [4].
For the compound `FC(F)(F)C(Cl)Br` (stereo not given), the compound was called inactive in test [1], in test [2], in [3] and in [4].
`CCOC(N)=O`: the call in [1], in test [2], in test [3] and in [4] was inactive.
For `Cc1[nH]c(C)c(Cl)c(=O)c1Cl`, the result in test [1], in test [2], in test [3] and in [4] was inactive.
Regarding `COc1ccc2cc(CCC(C)=O)ccc2c1`, the result in test [1], in [2], in [3] and in test [4] was inactive.
As for `O=C1c2ccccc2C(=O)C1c1ccc(Br)cc1`, the compound was called inactive in test [1], in test [2], in [3] and in test [4].
With `NCC1CCC(C(=O)Oc2ccc(CCC(=O)O)cc2)CC1` (stereo not given), the compound was called inactive in test [1], in test [2], in test [3] and in [4].
For `Cc1c(NC(C)C)c(=O)n(-c2ccccc2)n1C`, the call in test [1], in test [2], in test [3] and in [4] was inactive.
Take `CC(=O)OCC(=O)[C@@]1(O)CC[C@H]2[C@@H]3CCC4=CC(=O)C=C[C@]4(C)[C@@]3(F)[C@@H](O)C[C@@]21C`: the compound was called inactive in test [1], in test [2], in test [3], in test [4], in test [8] and in test [11]. The Potency in test [5] is 10.4 µM (active); in test [6] it was 16.5 µM (active); in [7], 14.7 µM (active); in test [9], 16.5 µM (active); in test [10], 14.7 µM (active); in test [12] it was 11.7 µM (active). For the same compound, the values for the Potency in [13] and in test [14] were 20.8 µM (active) and 18.5 µM (active), respectively.
